Measured values as given in PubChem BioAssay (NCI).
Compounds without any hit were thinned out: in the full panel of roughly 83,000, 20% have a hit.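 How to read the values: 0–100, growth inhibition (40 = 60% inhibited); 0, no net growth; -100 to 0, cell death (-40 = 40% of starting cells died; -100 = all dead).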 Active and inactive are the calls of the source. The calls were made as follows: active = growth percent below 10; inactive = the rest.

Tests used:
Assay in all cases: NCI-60 one-dose screen, 48 h (100 = growth as untreated, 0 = no growth, -100 = all killed)
[1] = tested on: DU-145 prostate; settings: 10 µM
[2] = tested on: K-562 leukemia; settings: 10 µM
[3] = tested on: MALME-3M melanoma; settings: 10 µM
[4] = tested on: RXF 393 renal; settings: 10 µM
[5] = tested on: SF-268 CNS; settings: 10 µM
[6] = tested on: SF-295 CNS; settings: 10 µM
[7] = tested on: SF-539 CNS; settings: 10 µM
[8] = tested on: UACC-257 melanoma; settings: 10 µM
[9] = tested on: M14 melanoma; settings: 10 µM
[10] = tested on: HCT-15 colon; settings: 10 µM
[11] = tested on: HT29 colon; settings: 10 µM
[12] = tested on: SNB-75 CNS; settings: 10 µM
[13] = tested on: U251 CNS; settings: 10 µM
[14] = tested on: PC-3 prostate; settings: 10 µM
[15] = tested on: SK-MEL-5 melanoma; settings: 10 µM
[16] = tested on: UACC-62 melanoma; settings: 10 µM unless noted
[17] = tested on: LOX IMVI melanoma; settings: 10 µM
[18] = tested on: SK-MEL-28 melanoma; settings: 10 µM
[19] = tested on: MDA-MB-231 breast; settings: 10 µM
[20] = tested on: SNB-19 CNS; settings: 10 µM

Measured: growth

Nc1nc2c(c(-c3nc(N)nc4c3CCc3ccccc3-4)n1)CCc1ccccc1-2
inactive: [1] 107% | [2] 99.2% | [3] 85.3% | [4] 115% | [5] 103% | [6] 99.5% | [7] 93.1% | [8] 109% | [9] 105% | [10] 104% | [11] 112% | [12] 98.8% | [13] 114% | [14] 86.9% | [15] 99.3% | [16] 94.6% | [17] 98.3% | [18] 115%

CC(=O)CC(=O)N(C)C
inactive: [1] 104% | [2] 101% | [3] 98.7% | [4] 110% | [5] 101% | [6] 95.8% | [7] 97.6% | [8] 99.3% | [9] 107% | [11] 97.8% | [12] 80.1% | [13] 100% | [14] 92.8% | [15] 93.7% | [16] 88.8% | [17] 94.1% | [18] 105%

O=C(O)c1ccc(S(=O)(=O)O)cc1
inactive: [1] 133% | [2] 114% | [3] 97.2% | [19] 107% | [5] 123% | [6] 107% | [7] 97.9% | [9] 117% | [10] 102% | [11] 107% | [12] 94.9% | [13] 103% | [14] 88.2% | [15] 110% | [16] 102% | [17] 97.3% | [18] 109%

O=C1C=CC2=C3c4cc(O)c(O)cc4CC3(O)COC2=C1O (configuration not stated)
inactive: [1] 119% | [2] 108% | [3] 124% | [19] 99.1% | [5] 107% | [6] 107% | [7] 90% | [10] 105% | [11] 100% | [12] 88% | [20] 104% | [13] 105% | [14] 93.7% | [15] 138% | [16] 98.1% | [17] 99.2% | [18] 119%

c1ccc(Cc2ccccc2)cc1
inactive: [1] 103% | [2] 119% | [3] 96% | [19] 105% | [5] 107% | [6] 110% | [7] 93.5% | [9] 112% | [10] 99% | [11] 118% | [12] 98.9% | [20] 104% | [13] 103% | [14] 82.8% | [15] 116% | [16] 103% | [17] 99.5% | [18] 112%

COC(=O)C(C)Oc1ccc(OC#N)cc1 (configuration not stated)
inactive: [1] 105% | [2] 94.1% | [3] 93.1% | [4] 101% | [5] 98.9% | [6] 96.3% | [7] 94.6% | [8] 104% | [9] 101% | [11] 102% | [12] 88.9% | [13] 101% | [14] 86.4% | [15] 99% | [16] 86.8% | [17] 93.2% | [18] 106%

COc1ccccc1NC(=O)C1=C(C)NC(C)=C(C(=O)Nc2ccccc2OC)C1c1cccc([N+](=O)[O-])c1
inactive: [1] 84.1% | [2] 57.3% | [3] 84.7% | [4] 79.2% | [5] 67% | [6] 49.5% | [7] 75.2% | [8] 92.3% | [9] 76.5% | [10] 64.4% | [11] 75.8% | [12] 74.2% | [13] 76% | [14] 41.6% | [15] 61.5% | [17] 69.1% | [18] 82.2%

O=C(Cc1nc2ccc([N+](=O)[O-])cc2nc1CC(=O)c1cccnc1)c1cccnc1
active: [12] 4%
inactive: [1] 76.5% | [2] 70.7% | [3] 68.5% | [4] 20.1% | [5] 47% | [6] 54.5% | [7] 30.1% | [8] 78.6% | [9] 82.8% | [10] 58.3% | [11] 95.8% | [13] 37.7% | [14] 96.7% | [15] 74.5% | [16] 69.4% | [17] 49.4% | [18] 80.6%

CCOC(=O)c1cc(/C=C/c2cccc(Cl)c2)on1
inactive: [1] 95.2% | [2] 31.6% | [3] 93.1% | [4] 97.1% | [5] 93.7% | [6] 88.2% | [7] 89.6% | [8] 108% | [9] 78.8% | [10] 64.8% | [11] 78.8% | [12] 87.4% | [13] 87.5% | [14] 85.1% | [15] 96.9% | [16] 78.8% | [18] 104%
active: [17] -3.76%
